Shown is part of a subset that was picked to be rich in hits.
Pf Dd2 inh: qHTS Primary assay for Inhibitors of Plasmodium falciparum Dd2 growth in vitro; P. falciparum Dd2 growth, SYBR Green, 72 h; 120,000 tested, 4.3% active; AID 1347417, 2020; Potency, µM (highest dose often 28.9 µM), without a hit: at the highest dose activity, negative = inhibition, usual class: inhibitors; active = well fitted inhibition curve with a large enough effect;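 also: plate controls were DMSO vehicle for no effect and reference drug for full effect; nearly all actives have a fitted effect of over 65% in size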
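Readout: SYBR Green fluorescence, 485 nm excitation, 535 nm emission, after ~16 h lysis at 37C. Before that, Dd2-infected red cells (2.5% hematocrit) grew 72 h with compound, 29 uM top final concentration.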
Numbers without * were called inactive; i = inactive; [ ] = another dose, or the depositor's remark. Potency is read from the fitted curve at half-maximal effect.

SMILES	Pf Dd2 inh
Oc1ccc(-c2cc3c(cn2)CN(Cc2ccccc2)CCN3)cc1F	3.98µM*
O=C1CCCCC(CNC(=O)c2cccnc2)N1 (configuration not stated)	-0.1%
Cc1ccc(CNS(=O)(=O)c2c(C(=O)N3CCC(C)CC3)c(C)n(C)c2C)cc1	12.2%
N#Cc1ccc2nc([C@H]3CCN(Cc4ccccc4)C3)[nH]c2c1	-15.4%[44.1 µM]
COc1cccc(S(=O)(=O)N2CC(n3cc(C(=O)NCc4ccncc4)nn3)C2)c1	3.6%
CC(C)CC1=NC2(CCN(C(=O)c3cccc(N(C)C)c3)CC2)C(=O)N1	-2.4%
Cc1ccc(-n2nc3c(N4CCCC(C(=O)NCc5ccc(Cl)cc5)C4)nnc(C)c3c2C)cc1 (configuration not stated)	-14.3%
CCCCN(CC)CCCNC(=O)c1cc2c(-c3ccc(OC)c(OC)c3)nn(C)c2s1	7.94µM*
CC(C(=O)NCC1CC1)N1C(=O)COc2ccc(C(=O)COc3ccccc3Cl)cc21 (configuration not stated)	i
CN1C(=O)C(CC(N)=O)=C2CCCCC21 (configuration not stated)	-22.3%
OCc1cccc(-c2ccc3ncc(Nc4ccnc(N5CCOCC5)c4)n3n2)c1	i
CCOc1cccc(-c2nc(C3CCOC3)no2)c1 (configuration not stated)	14.9%
COc1ccc(CNC(=O)C(C)Sc2nc(-c3ccccc3)cc(C(F)(F)F)n2)cc1 (configuration not stated)	-18.1%
CCOCC(=O)N1CC(F)(F)C[C@H]1c1nc(C(=O)NC)no1	42.4%
CC(C)Oc1cccc(-c2nc(C(=O)NCc3ccccc3)cs2)c1	-20.2%
CCOc1ccc(CCNC(=O)C2CCCN(c3nnc(C)c4c(C)n(-c5ccccc5)nc34)C2)cc1 (configuration not stated)	7.94µM*
CCc1ccc(C(=O)c2cn(CC(=O)Nc3cc(OC)ccc3OC)c3ccc(C)cc3c2=O)cc1	10µM*
O=C1[C@H]2CN(Cc3cccc(Cl)c3F)C[C@H]2C(=O)N1CCc1ccccc1	20.3%
COc1cc2c(cc1OC)C(CNC(=O)c1cccs1)N(C(=O)Nc1ccc(C)cc1)CC2 (configuration not stated)	-2.9%
CCOc1ccccc1C1NC(=O)N(CC(=O)Nc2cccc(F)c2)C2=C1C(=O)OC2 (configuration not stated)	-23.8%
COCC(=O)NC[C@H]1O[C@H](Cc2cc(-c3ccc(OC)cc3)on2)CC[C@@H]1O	i
COc1ccc(-c2ccccc2NC(=O)C2CCCN(Cc3ccccc3O)C2)cc1 (configuration not stated)	2.82µM*
Cc1cc(=O)c(C(=O)N2CCC3(CC2)CC(C(=O)O)N(C)C3)c(C)[nH]1 (configuration not stated)	-9.1%
Cc1ccc(-c2cc(N3CCCN(C(=O)Cc4ccccc4)CC3)n[nH]2)cc1C	-13.3%
c1coc(-c2nc3ccncc3[nH]2)c1	-24.1%[44.1 µM]
SMILES	Pf Dd2 inh
COc1ccc(-c2nc(C)nc3c2CCN(C(=O)c2ccccn2)CC3)cc1	0.4%
CCOc1ccc(-c2cc3nc(C4CCN(C(=O)OC(C)(C)C)CC4)c(C(=O)Nc4c(C)cccc4C)cn3n2)cc1	2.51µM*
O=C(NCc1ccc(F)cc1)C1CCN(C(=O)c2ncn3c2COC(c2ccccc2)C3)CC1 (configuration not stated)	i
O=C([C@@H]1C[C@H](Oc2ccccc2)CN1C(=O)C1(c2ccccc2)CC1)N1CCCC1	1.78µM*
Cc1cc(C)cc(-c2ccccc2C=O)c1	-3.3%[44.1 µM]
COC(=O)Cc1c(C)c2ccc3c(c2oc1=O)CN(Cc1ccccc1Cl)CO3	7.08µM*
Cc1cccc(C)c1-c1nnc2ccc(C(=O)NC3CC3)cn12	23.4%
COc1ccc(C(=O)N2CCC3(CC2)C(OC)CN3c2cccc(F)c2)c(OC)c1 (configuration not stated)	-28.0%
CCCOc1nccnc1NC1CCN(C(=O)c2ccccn2)CC1	i[5.79 µM]
Cc1c(C(=O)Nc2ccc(F)c(C(F)(F)F)c2)sc2nc(-c3ccccc3)cn12	11.2µM*
CCOCCCNC(=O)c1cc2c(-c3ccc(OC)c(OC)c3)nn(C)c2s1	i
CCOc1cccc(CC(=O)NCc2ccc3c(c2)CCN3C(C)=O)c1OCC	66.5%
Cc1ccc(NC(=O)CN2C(=O)c3ccccc3Sc3ccc(C(=O)N4CCOCC4)cc32)cc1C	-25.0%
CC(=O)N1CCC([C@@H]2CN(Cc3cccc(F)c3F)C[C@H]2CO)CC1	-23.6%
COc1cccc(N2CCN(c3ncnc4onc(-c5ccc(Cl)cc5)c34)CC2)c1	i
CC(=O)N1CCC(N2CCC[C@H]2c2nc(-c3ccc(N4CCC(C(N)=O)CC4)nc3)no2)CC1	i
Cc1ccc(C2=NC3(CCN(C(=O)c4ccn[nH]4)CC3)ON2)cc1	-5.0%
CC(C)NC(=O)c1cc2n(n1)CC(c1ccc3c(c1)OCO3)OC2 (configuration not stated)	i
Cn1cnc(S(=O)(=O)N2CCC(Cc3ccc(C(N)=O)cc3)CC2)c1	1.3%
Cc1ccc(NC(=O)Cn2cc(C(=O)c3ccco3)c3ccccc32)cc1C	8.91µM*
CCN1CCCN(C(=O)c2cccnc2)CC12CCOCC2	-5.9%
CC(C)c1noc(-c2cn(C3CCN(C(=O)c4ccc(C#N)cc4)C3)nn2)n1 (configuration not stated)	i
CN(Cc1cccc(C(F)(F)F)c1)C(=O)C(C)(C)C	-1.3%[44.1 µM]
C[C@]1(CO)C2CC[C@@H](O)[C@@H](CC(=O)N3CCCC3)[C@]2(C)CC[C@H]1OC(=O)Nc1ccccc1 (some centres not stated)	8.91µM*
Cc1oc(C(O)c2ccccc2F)nc1C(=O)Nc1ccccc1C(N)=O (configuration not stated)	i
O=C(Nc1ccc(Cl)cc1)c1nc2c(o1)CCN(Cc1ccccc1)CC2	i
C[C@H]1[C@@H]2[C@@H](O)C([C@H](C)C(=O)NCc3ccccc3)CC[C@@]2(C)CC[C@@H]1NC(=O)c1ccc(C#N)cc1 (some centres not stated)	i
O=C(Cn1cc(C(=O)c2ccco2)c2ccccc21)Nc1ccccc1C(F)(F)F	-26.8%
COc1cccc(CC(=O)N2CCC3(CC2)CC(N(C(=O)NC(C)C)C2CC2)CCO3)c1 (configuration not stated)	17.2%
